Assay results from ChEMBL document CHEMBL1961873, “Compounds: GSK PKIS; Assays: Nanosyn kinase panel” (2012).

Columns and labels:
[1] = target: Tyrosine-protein kinase receptor UFO (Homo sapiens) (UniProt P30530); settings: at 1 µM
[2] = target: Tyrosine-protein kinase Blk (Homo sapiens) (UniProt P51451); settings: at 0.1 µM
[3] = target: Tyrosine-protein kinase Blk (Homo sapiens) (UniProt P51451); settings: at 1 µM
[4] = target: T1, Cytoplasmic tyrosine-protein kinase BMX (Homo sapiens) (UniProt P51813); settings: at 0.1 µM
T1 sequence (whole entry): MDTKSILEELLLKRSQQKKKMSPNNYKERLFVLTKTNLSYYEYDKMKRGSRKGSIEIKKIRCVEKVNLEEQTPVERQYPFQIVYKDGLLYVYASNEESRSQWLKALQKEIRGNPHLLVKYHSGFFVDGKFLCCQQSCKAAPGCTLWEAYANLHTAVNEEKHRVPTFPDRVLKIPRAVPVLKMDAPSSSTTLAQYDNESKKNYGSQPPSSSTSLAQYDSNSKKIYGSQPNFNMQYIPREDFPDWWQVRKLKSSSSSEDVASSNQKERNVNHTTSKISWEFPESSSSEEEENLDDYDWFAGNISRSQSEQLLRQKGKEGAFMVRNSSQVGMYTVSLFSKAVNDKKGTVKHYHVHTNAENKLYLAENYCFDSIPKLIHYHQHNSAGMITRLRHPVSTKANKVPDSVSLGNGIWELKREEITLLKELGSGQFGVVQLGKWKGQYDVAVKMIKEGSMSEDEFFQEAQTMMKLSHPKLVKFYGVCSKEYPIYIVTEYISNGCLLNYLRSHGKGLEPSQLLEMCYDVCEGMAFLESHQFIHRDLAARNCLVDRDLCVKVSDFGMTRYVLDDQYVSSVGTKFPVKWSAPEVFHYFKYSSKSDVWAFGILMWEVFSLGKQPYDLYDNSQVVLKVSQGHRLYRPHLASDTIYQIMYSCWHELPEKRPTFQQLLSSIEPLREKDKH

[5] = target: T1, Cytoplasmic tyrosine-protein kinase BMX (Homo sapiens); settings: at 1 µM
[6] = target: Protein-tyrosine kinase 6 (Homo sapiens) (UniProt Q13882); settings: at 0.1 µM
[7] = target: Protein-tyrosine kinase 6 (Homo sapiens) (UniProt Q13882); settings: at 1 µM
[8] = target: Tyrosine-protein kinase BTK (Homo sapiens) (UniProt Q06187); settings: at 0.1 µM
[9] = target: Tyrosine-protein kinase BTK (Homo sapiens) (UniProt Q06187); settings: at 1 µM
[10] = target: Tyrosine-protein kinase CSK (Homo sapiens) (UniProt P41240); settings: at 0.1 µM
[11] = target: Tyrosine-protein kinase CSK (Homo sapiens) (UniProt P41240); settings: at 1 µM
[12] = target: T2, Discoidin domain-containing receptor 2 (Homo sapiens) (UniProt Q16832); settings: at 0.1 µM
T2 sequence (whole entry): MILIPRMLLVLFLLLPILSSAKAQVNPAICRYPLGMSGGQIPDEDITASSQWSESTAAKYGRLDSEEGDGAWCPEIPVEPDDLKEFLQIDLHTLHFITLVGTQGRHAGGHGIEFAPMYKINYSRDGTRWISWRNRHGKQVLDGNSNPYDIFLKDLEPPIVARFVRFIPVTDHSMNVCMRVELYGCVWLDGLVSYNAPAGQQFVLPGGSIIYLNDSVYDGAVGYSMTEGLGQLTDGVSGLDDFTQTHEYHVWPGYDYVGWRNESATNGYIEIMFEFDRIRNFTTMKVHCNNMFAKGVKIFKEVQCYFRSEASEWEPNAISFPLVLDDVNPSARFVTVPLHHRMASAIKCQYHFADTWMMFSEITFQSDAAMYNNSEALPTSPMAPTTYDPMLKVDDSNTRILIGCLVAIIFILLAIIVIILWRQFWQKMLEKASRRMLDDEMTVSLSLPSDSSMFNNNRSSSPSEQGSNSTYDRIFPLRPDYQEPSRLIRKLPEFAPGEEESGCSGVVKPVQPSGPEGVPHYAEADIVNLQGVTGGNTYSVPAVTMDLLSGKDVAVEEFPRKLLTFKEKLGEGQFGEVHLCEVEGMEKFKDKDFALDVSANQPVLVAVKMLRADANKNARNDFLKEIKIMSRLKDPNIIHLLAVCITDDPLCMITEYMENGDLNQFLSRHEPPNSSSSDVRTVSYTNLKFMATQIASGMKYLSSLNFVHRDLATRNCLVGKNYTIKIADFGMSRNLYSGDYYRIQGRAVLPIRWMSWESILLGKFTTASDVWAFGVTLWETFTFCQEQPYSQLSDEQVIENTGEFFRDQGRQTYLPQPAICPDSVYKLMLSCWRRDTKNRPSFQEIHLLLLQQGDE

[13] = target: T2, Discoidin domain-containing receptor 2 (Homo sapiens); settings: at 1 µM
[14] = target: Epidermal growth factor receptor (Homo sapiens) (UniProt P00533); settings: at 0.1 µM
[15] = target: Epidermal growth factor receptor (Homo sapiens) (UniProt P00533); settings: at 1 µM
[16] = system: Epidermal growth factor receptor (Homo sapiens), P00533 [L858R]; settings: at 0.1 µM
[17] = system: Epidermal growth factor receptor (Homo sapiens), P00533 [L858R]; settings: at 1 µM
[18] = system: Epidermal growth factor receptor (Homo sapiens), P00533 [L861Q]; settings: at 0.1 µM
[19] = system: Epidermal growth factor receptor (Homo sapiens), P00533 [L861Q]; settings: at 1 µM
[20] = system: Epidermal growth factor receptor (Homo sapiens), P00533 [T790M]; settings: at 0.1 µM

Chain of Epidermal growth factor receptor (Homo sapiens), P00533 [L858R] (P00533 whole entry L858R): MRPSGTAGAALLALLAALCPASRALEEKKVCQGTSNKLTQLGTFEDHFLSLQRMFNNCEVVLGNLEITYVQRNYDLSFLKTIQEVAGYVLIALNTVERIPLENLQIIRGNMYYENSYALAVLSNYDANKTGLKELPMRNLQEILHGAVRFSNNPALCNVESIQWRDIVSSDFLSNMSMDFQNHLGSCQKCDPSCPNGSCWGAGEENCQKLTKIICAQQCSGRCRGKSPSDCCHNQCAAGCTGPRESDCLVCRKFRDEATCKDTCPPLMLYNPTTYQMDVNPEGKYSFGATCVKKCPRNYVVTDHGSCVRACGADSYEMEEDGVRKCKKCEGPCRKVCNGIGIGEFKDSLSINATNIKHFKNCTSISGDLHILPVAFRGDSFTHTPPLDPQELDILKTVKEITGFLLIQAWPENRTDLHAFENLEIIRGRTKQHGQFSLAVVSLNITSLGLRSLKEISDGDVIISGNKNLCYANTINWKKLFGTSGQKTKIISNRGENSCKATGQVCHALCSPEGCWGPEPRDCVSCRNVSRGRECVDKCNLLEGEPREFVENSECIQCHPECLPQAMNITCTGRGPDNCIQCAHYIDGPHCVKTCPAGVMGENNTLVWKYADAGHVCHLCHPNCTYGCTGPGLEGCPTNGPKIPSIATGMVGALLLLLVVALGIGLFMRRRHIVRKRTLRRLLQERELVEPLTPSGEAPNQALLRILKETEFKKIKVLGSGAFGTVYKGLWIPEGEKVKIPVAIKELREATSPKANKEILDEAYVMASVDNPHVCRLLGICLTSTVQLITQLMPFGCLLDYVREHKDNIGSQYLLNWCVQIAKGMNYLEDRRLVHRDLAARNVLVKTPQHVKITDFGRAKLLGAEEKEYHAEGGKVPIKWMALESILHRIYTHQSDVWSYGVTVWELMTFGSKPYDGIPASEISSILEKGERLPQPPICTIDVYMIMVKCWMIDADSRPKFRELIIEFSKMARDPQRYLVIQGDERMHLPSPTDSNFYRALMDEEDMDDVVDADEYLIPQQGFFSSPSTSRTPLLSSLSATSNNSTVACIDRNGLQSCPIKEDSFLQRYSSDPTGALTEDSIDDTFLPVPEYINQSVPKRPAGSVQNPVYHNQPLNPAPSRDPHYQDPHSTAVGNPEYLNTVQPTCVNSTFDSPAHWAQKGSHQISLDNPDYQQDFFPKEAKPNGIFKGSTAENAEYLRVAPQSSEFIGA
Chain of Tyrosine-protein kinase BTK (Homo sapiens) (Q06187 whole entry): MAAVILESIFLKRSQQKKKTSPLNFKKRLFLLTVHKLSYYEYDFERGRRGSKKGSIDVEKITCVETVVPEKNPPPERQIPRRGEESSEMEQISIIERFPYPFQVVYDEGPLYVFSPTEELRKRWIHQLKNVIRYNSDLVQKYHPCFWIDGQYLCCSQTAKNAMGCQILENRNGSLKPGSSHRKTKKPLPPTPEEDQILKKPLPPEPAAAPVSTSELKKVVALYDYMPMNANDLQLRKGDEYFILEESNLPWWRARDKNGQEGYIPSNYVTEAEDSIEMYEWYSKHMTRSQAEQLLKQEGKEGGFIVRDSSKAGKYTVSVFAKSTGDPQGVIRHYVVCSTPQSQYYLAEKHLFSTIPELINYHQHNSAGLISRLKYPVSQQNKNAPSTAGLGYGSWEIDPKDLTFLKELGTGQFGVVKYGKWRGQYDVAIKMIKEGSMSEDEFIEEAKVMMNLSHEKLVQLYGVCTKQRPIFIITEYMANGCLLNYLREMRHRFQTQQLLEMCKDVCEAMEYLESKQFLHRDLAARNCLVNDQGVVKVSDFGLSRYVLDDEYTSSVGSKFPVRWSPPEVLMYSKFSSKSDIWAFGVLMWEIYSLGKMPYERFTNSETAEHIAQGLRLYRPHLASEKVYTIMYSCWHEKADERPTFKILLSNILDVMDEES
Chain of Tyrosine-protein kinase CSK (Homo sapiens) (P41240 2-450 limits assumed): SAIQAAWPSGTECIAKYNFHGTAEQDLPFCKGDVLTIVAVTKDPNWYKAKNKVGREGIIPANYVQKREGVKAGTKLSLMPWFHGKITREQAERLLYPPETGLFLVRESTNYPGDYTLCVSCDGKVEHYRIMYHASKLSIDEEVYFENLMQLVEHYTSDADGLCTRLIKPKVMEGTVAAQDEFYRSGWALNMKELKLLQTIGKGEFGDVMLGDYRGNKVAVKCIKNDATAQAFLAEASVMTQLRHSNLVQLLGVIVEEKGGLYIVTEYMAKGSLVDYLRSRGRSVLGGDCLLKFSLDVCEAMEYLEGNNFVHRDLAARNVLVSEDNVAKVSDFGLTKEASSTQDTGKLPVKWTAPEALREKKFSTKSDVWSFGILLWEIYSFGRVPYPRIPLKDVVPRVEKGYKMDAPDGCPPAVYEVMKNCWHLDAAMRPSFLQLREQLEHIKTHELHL
Chain of Protein-tyrosine kinase 6 (Homo sapiens) (Q13882 whole entry, looked up): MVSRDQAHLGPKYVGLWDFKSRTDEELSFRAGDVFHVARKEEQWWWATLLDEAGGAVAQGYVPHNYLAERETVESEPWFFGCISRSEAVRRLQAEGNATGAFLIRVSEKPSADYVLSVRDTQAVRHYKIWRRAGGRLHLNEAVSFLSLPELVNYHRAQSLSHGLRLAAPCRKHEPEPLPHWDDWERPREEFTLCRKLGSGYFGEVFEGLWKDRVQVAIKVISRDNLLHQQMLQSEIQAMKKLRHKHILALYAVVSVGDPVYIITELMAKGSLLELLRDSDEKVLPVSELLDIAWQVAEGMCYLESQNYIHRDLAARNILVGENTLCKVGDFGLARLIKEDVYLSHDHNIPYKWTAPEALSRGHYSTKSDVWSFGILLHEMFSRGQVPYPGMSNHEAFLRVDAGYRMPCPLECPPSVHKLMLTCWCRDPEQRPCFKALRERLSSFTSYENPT
Chain of Tyrosine-protein kinase Blk (Homo sapiens) (P51451 2-505 limits assumed): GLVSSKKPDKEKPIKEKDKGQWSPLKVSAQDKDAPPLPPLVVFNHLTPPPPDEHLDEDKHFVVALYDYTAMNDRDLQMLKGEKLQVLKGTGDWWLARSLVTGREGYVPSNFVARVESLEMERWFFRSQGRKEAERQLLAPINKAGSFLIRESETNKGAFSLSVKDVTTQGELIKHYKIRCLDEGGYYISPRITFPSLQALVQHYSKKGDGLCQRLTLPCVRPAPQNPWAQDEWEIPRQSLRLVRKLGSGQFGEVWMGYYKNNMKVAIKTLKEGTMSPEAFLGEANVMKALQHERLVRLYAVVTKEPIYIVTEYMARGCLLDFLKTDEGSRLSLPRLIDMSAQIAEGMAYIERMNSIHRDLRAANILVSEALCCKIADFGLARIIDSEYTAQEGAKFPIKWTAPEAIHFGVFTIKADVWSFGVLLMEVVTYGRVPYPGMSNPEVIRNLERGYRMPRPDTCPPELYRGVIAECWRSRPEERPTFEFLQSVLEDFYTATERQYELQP
Chain of Epidermal growth factor receptor (Homo sapiens) (P00533 whole entry): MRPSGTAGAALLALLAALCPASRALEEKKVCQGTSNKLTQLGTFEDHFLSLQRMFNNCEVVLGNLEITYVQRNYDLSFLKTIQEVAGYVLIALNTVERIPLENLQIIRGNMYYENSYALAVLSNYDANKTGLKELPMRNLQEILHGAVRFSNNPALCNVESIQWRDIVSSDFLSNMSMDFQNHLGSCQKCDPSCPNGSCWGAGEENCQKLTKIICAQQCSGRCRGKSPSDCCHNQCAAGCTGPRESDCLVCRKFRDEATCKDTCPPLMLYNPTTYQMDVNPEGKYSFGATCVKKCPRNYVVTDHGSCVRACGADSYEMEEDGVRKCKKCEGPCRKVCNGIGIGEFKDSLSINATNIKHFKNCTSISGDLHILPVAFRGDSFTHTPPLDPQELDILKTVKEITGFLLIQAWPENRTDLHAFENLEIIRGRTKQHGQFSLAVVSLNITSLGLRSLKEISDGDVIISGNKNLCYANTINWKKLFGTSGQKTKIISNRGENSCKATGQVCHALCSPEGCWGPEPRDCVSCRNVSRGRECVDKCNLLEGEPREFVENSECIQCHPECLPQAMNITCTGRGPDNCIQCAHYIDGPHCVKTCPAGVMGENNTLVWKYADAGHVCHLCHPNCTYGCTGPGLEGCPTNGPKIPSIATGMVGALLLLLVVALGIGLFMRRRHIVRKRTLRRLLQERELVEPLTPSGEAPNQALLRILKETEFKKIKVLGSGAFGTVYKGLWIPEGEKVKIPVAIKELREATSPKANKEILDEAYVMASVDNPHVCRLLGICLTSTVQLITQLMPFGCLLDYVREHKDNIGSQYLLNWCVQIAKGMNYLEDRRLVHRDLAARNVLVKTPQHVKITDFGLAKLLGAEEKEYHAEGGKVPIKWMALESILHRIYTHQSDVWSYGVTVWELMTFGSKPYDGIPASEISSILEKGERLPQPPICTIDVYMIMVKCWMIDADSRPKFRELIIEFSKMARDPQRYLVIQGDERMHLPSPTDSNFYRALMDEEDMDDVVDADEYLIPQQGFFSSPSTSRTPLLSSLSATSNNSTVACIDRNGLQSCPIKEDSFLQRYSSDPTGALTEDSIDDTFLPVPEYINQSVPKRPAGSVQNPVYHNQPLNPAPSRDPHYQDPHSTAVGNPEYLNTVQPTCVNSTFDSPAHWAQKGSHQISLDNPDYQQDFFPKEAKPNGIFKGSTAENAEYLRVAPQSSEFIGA

Row | SMILES | inhibition [1] | inhibition [2] | inhibition [3] | inhibition [4] | inhibition [5] | inhibition [6] | inhibition [7] | inhibition [8] | inhibition [9] | inhibition [10] | inhibition [11] | inhibition [12] | inhibition [13] | inhibition [14] | inhibition [15] | inhibition [16] | inhibition [17] | inhibition [18] | inhibition [19] | inhibition [20]
1 | NS(=O)(=O)c1ccc(N/C=C2\C(=O)Nc3ccc4ncsc4c32)cc1 | 24.7% | 5.86% | 36.7% | 3.85% | 6.44% | 2.1% | 4.82% | -2.5% | 0.29% | 1.61% | 3.86% | 1.19% | 3.5% | 2.49% | 5.22% | 4.28% | 5.3% | 2.44% | 3.42% | 0.93%
2 | NC(=O)c1sc(-n2cnc3cc(C(F)(F)F)ccc32)cc1OCc1ccccc1Br | 1.55% | 1.67% | 2.39% | -0.71% | 0.62% | 2.49% | 0.4% | 0.15% | -0.21% | -3.78% | -1.04% | 1.02% | 1.34% | 3.48% | 6.56% | -1.95% | 0.99% | 1.64% | 1.19% | 0.21%
3 | COc1cc2c(cc1Nc1nc(Nc3ccsc3C(N)=O)c3cc[nH]c3n1)N(C(=O)CN(C)C)CCC2 | 66.8% | 7.36% | 10.6% | 0.79% | 1.32% | 0.16% | 3.39% | 0.44% | 1% | -7.26% | -4.71% | 2.81% | 5.59% |  |  | 0.26% | 20.5% | 0.9% | 8.73% | 8.68%
4 | CCn1c(-c2nonc2N)nc2c(C#CC(C)(C)O)nc(O[C@@H](CN)c3ccccc3)cc21 | 8.92% | -0.06% | 10.1% | 2.29% | -1.16% | -1.39% | -2.85% | -2.57% | -0.15% | -5% | -5.08% | -0.22% | 0.1% | 1.88% | 7.41% | -1.92% | 4% | -0.6% | -1.72% | -1.47%
5 | COc1cccc(COc2cc(-n3cnc4ccccc43)sc2C(N)=O)c1 | -0.71% | 0.3% | -1.09% | -0.68% | -1.24% | -0.05% | 1.34% | 0.36% | -0.76% | -1.48% | 0.56% | -1.78% | -0.4% | -1.6% | 1.95% | -4.25% | 2.72% | -1.17% | -0.04% | -1.14%
6 | CCn1c(-c2nonc2N)nc2c(C#CC(C)(C)O)ncc(OCC3CCNCC3)c21 | -2.43% | -1.83% | -1.39% | -4.33% | 2.37% | 4.21% | 4.11% | -3.09% | -3.54% | 5.4% | 3.99% | -0.24% | 1.71% | -3.91% | -3.68% | 2.79% | 6.24% | 3.74% | 2.43% | 1.64%
7 | CCn1c(-c2nonc2N)nc2c(C#CCN)ncc(OCCCN)c21 | 7.15% | 0.22% | -2.12% | -0.45% | -3% | -6.06% | -3.37% | 2.31% | 2.06% | -0.42% | 2.55% | 3.32% | 3.8% | 2.15% | 8.32% | 2.24% | 5.46% | -0.07% | 9.43% | -0.87%
8 | Nc1nonc1-c1nc2cnccc2n1C1CCCCC1 | 4.86% | -1.07% | 0.24% | 1.92% | -1.58% | -5.22% | -3% | -0.64% | -0.36% | -1.78% | -6.81% | 0.11% | 1.77% | 1.9% | 7.55% | 0.62% | 0.1% | -0.81% | -3.23% | -2.97%
9 | NS(=O)(=O)c1ccc(-c2ccc3c(NC(=O)C4CC4)n[nH]c3c2)cc1 | -2.63% | 1.89% | 6.01% | 4.98% | 3.87% | 0.27% | 1.67% | 1.8% | 1.47% | 6.64% | 2.04% | 0.39% | 1.56% | 1.61% | 5.25% | 0.79% | 1.74% | 2.23% | -1.61% | 0.83%
10 | Cc1cc(-c2ccco2)cc(C)c1/C=C/c1cncc(-c2nn[nH]n2)c1 | 1.57% | 1.51% | 9% | 0.7% | 2.83% | 0.11% | 3.58% | 0.68% | 1.5% | 0.88% | 3.48% | -0.16% | 0.34% | 3.32% | 6.27% | 0.25% | 0.27% | -0.29% | 2.11% | 1.06%
11 | CCn1c(-c2nonc2N)nc2c(C#CC(C)(C)O)ncc(OC[C@@H]3CCCN3)c21 | 0.17% | 2.44% | 1.76% | 1.21% | -0.7% | 3.05% | 2.47% | 0.66% | 1.17% | -1.37% | -0.82% | 1.15% | 2.67% | -1.23% | 1.8% | -0.72% | 2.58% | -0.11% | -1.31% | -0.72%
12 | Fc1ccc(-c2ncn(C3CCNCC3)c2-c2ccnc(Oc3ccccc3)n2)cc1 | -3.54% | -3.23% | -0.29% | 0.89% | 2.13% | 2.9% | 3.59% | -4.26% | -4.63% | 1.9% | 3.34% | 1.18% | 1.96% | 8.94% | 11.7% | 3.24% | 12.9% | 3.69% | 6.82% | 0.12%
13 | COc1cc(C=NNc2ncnc3c2cnn3Cc2ccccc2)ccc1O | 6.34% | 0.65% | 23.8% | 2.02% | 16.9% | -4.22% | -0.85% | -1.51% | -0.27% | -6.66% | 2.56% | -0.76% | 5.7% | 22.5% | 66.8% | 64.3% | 75.5% | 23.4% | 30.6% | -3.01%
14 | COc1cccc(-n2ncc3c(N/N=C/c4ccncc4)ncnc32)c1 | 6.36% | 13.3% | 63.6% | 12.2% | 46.6% | 6.09% | 23.1% | -0.08% | 2.16% | 5.5% | 16.8% | 2.12% | 9.37% | 3.52% | 28.8% | 20.7% | 73.3% | 7.71% | 35.5% | 2.99%
